Compound activity deposited in PubChem BioAssay by National Center for Advancing Translational Sciences (NCATS).
Shown are actives, neighbours in structure and some others; about 0.9% of the full set was active somewhere.
GoLoco inh red – RGS12 GoLoco-Gai1 interaction inhibition; P63096; Gai1:RGS12 GoLoco peptide FP, rhodamine, 10 min; Potency, µM (doses to about 61.6 µM), usual class: inhibitors; 230,000 compounds, 0.44% hits; AID 880; active = well fitted inhibition curve with a large enough effect, not every such curve was filed as active; inactive = no such curve, though single readings can be large or run the other way; also: nearly all actives have a fitted effect of over 30% in size
Target sequence (P63096 whole entry, looked up): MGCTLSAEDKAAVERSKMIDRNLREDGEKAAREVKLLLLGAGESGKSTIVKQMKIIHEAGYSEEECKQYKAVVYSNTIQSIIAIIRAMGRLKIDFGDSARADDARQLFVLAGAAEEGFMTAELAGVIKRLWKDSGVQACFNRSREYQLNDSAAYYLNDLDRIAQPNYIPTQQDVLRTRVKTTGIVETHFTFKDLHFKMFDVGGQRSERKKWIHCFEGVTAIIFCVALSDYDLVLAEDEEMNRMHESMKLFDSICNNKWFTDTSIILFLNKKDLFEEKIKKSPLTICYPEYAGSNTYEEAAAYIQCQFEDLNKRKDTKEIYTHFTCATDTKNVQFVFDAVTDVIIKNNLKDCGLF
APE1 inh – inhibitors of human APE1 endonuclease; Potency, µM (series often up to 65.8 µM), hits mostly inhibitors; recombinant APE1, TAMRA/BHQ-2 abasic DNA cleavage fluorescence; 350,000 compounds, 0.35% hits; P27695; also: nearly all actives have a fitted effect of over 55% in size
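Enzyme (0.75 nM final) and test compound are incubated 15 min at room temperature before adding 50 nM quenched THF abasic-site duplex. Cleavage dequenches TAMRA, followed at 525/598 nm over three reads one minute apart.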
TR SRC2 fluor cs – alters Texas Red total fluorescence, flagging assay interference; AID 1479; TRb/SRC2 Texas Red total fluorescence interference; Potency, µM (titrated, usually from 106 µM); 280,000 compounds, 0.29% hits; active = well fitted curve in either direction with a large enough effect; inconclusive = small, poorly fitted or top-dose-only effect
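Human TRβ ligand-binding domain (0.6 uM) and Texas Red SRC2 peptide (20 nM) in Tris buffer with 1 uM T3 and 5% DMSO were incubated with pinned compound for 5 hr at ambient temperature. Total fluorescence was computed as S + 2P (555/632 nm).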
TRb-SRC2 inh – TRbeta-SRC2 interaction inhibition; TRbeta-SRC2 peptide binding, fluorescence polarization; receptor liganded with 1 µM T3; Potency, µM (series often up to 106 µM), usual class: inhibitors; 280,000 compounds, 0.065% hits; also: nearly all actives have a fitted effect of over 50% in size
Target sequence (P10828 whole entry, looked up): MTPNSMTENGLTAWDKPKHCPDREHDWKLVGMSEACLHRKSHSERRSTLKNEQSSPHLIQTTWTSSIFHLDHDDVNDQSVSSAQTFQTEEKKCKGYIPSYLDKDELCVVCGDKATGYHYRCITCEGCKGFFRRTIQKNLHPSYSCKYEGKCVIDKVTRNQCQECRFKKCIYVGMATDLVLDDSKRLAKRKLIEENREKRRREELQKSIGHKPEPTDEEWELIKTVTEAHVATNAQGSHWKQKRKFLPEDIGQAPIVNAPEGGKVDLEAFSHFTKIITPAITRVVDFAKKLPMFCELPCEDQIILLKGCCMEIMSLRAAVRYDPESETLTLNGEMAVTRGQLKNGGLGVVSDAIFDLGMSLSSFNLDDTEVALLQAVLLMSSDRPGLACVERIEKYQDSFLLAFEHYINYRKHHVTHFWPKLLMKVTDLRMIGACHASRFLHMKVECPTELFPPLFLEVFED
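A fluorescence polarization screen tested compounds at multiple concentrations against complex formation between 0.6 uM TRb ligand-binding domain and 20 nM Texas Red SRC2 peptide, with 1 uM T3 present; readout after 5 hr.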
BLM inh – Bloom syndrome helicase (human) inhibition; Potency, µM (titrated, usually from 56.1 µM), usual class: inhibitors; recombinant BLM DNA unwinding, fluorescence dequenching; P54132; AID 2528; 350,000 compounds, 0.2% hits; also: nearly all actives have a fitted effect of over 35% in size
RECQ1 inh-1 – RECQ1 (human) helicase inhibition | RECQ1 DNA unwinding, red fluorescence kinetic read | 240,000 compounds, 0.54% hits | P46063 | AID 2549 | Potency, µM (highest dose often 57.3 µM), usual class: inhibitors; also: nearly all actives have a fitted effect of over 30% in size
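50 nM RECQ1T1 preincubated 15 min with compound in Tris pH 8.0 buffer with MgCl2, DTT, Tween-20 and 2.5 ug/ml poly(dI-dC); started with 200 nM TAMRA/BHQ-2 forked duplex and 2 mM ATP. Unwinding read as fluorescence (525/598 nm), two reads 2 h apart.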
RECQ1 inh conf – confirmation of human RECQ1 helicase inhibitors | shares compounds with RECQ1 inh-1 | RECQ1 helicase DNA unwinding, fluorescence | Potency, µM (titrated, usually from 229 µM), actives largely listed as inhibitors | 610 compounds, 28% hits | AID 2708; also: nearly all actives have a fitted effect of over 45% in size
ADP FP counter – counter-screen for RECQ1 inhibitors: ADP displacement. shares compounds with RECQ1 inh-1. ADP fluorescence polarization displacement counterscreen. Potency, µM (series often up to 228 µM), usual class: inhibitors. 530 compounds, 27% hits. AID 2711; also: nearly all actives have a fitted effect of over 45% in size
RECQ1 inh-2 – RECQ1 helicase inhibition confirmed, round 2; Potency, µM (highest dose often 119 µM), hits mostly inhibitors; recombinant RECQ1 DNA unwinding, red fluorescence; shares compounds with RECQ1 inh-1; 1,100 compounds, 15% hits; also: nearly all actives have a fitted effect of over 50% in size
Large screens that a line does not name were inactive (follow-up assays come after a bar, where shown). Unless noted, calls follow the shape of the dose curve; as a rule, active = well fitted curve in the direction sought with a large enough effect; inconclusive = small, poorly fitted or top-dose-only effect, or another doubt; inactive = no such curve, though single readings can be large; an effect the other way counts as inactive or inconclusive.

CCC(C(=O)OCc1cc(=O)n2nc(C)sc2n1)c1ccccc1 (stereo unspecified)	TR SRC2 fluor cs inconclusive (no result: GoLoco inh red, APE1 inh, RECQ1 inh-1)
C=CCSC1=N/C(=C\C=C\c2ccco2)C(=O)S1	APE1 inh 10µM, TR SRC2 fluor cs inconclusive, BLM inh inconclusive, RECQ1 inh-1 13µM | RECQ1 inh conf 45µM | ADP FP counter 14µM | RECQ1 inh-2 inconclusive
N#Cc1c(-c2ccco2)cc(-c2ccccc2)[nH]c1=O	APE1 inh 32µM, BLM inh inconclusive, RECQ1 inh-1 22µM | RECQ1 inh conf inconclusive | ADP FP counter inconclusive
COc1ccccc1Nc1nc(-c2c(C)nc3ncccn23)cs1	RECQ1 inh-1 inconclusive | RECQ1 inh-2 inconclusive
C/C(=N\N=C(c1ccccc1)c1ccccc1)c1cccs1	RECQ1 inh-1 18µM | RECQ1 inh conf inactive | ADP FP counter inactive
Cc1cccc(N2CCN(C(=O)CCS(=O)(=O)c3ccc(Br)cc3)CC2C)c1 (stereo unspecified)	RECQ1 inh-1 35µM | RECQ1 inh-2 40µM
Cc1cc2ccccc2c(=O)[nH]1	none
Cc1ccc(-c2nn(CCC(=O)O)cc2CCC(=O)O)cc1	none | RECQ1 inh conf inactive | ADP FP counter inconclusive
COc1ccc(OC)c(N2C(=O)[C@@H]3C(c4ccccc4Cl)=NO[C@@H]3C2=O)c1	APE1 inh inconclusive, RECQ1 inh-1 28µM | RECQ1 inh-2 inconclusive
Oc1ccc(CNc2cccc(C(F)(F)F)c2)c2cccnc12	none (no result: GoLoco inh red, TR SRC2 fluor cs, TRb-SRC2 inh, BLM inh, RECQ1 inh-1)
O=C(CSc1n[nH]c(=O)[nH]c1=O)Nc1cccc(S(=O)(=O)N2CCOCC2)c1	none
Cc1ccc(C)c(NC(=O)CSc2nnc(NC(=O)Nc3ccccc3)s2)c1	none (no result: GoLoco inh red, APE1 inh, RECQ1 inh-1)
Cc1cccc(NC(=O)C2CCCN(S(=O)(=O)c3c(C)[nH]c(=O)[nH]c3=O)C2)c1C (stereo unspecified)	none (no result: GoLoco inh red, APE1 inh, RECQ1 inh-1)
Cc1cc(C)n2c(SC/C(O)=C(\C#N)c3nc4ccccc4[nH]3)nnc2n1	APE1 inh inconclusive, TR SRC2 fluor cs inconclusive, RECQ1 inh-1 inconclusive | RECQ1 inh-2 inconclusive
CCCOc1cccc(C(=O)N2CCCCC2CCN2CCCCC2)c1 (stereo unspecified)	none (no result: GoLoco inh red, APE1 inh, RECQ1 inh-1)
Cc1cc(-c2ccccc2)[nH]c(=O)c1C#N	none
Cc1oc(-c2ccccc2F)nc1CSCC(=O)NC1CC1	none (no result: GoLoco inh red, TR SRC2 fluor cs, TRb-SRC2 inh, RECQ1 inh-1)
CCN1C(=O)/C(=C\c2ccc(-c3cccc(C(=O)OC)c3)o2)SC1=Nc1ccc(C(=O)O)cc1	APE1 inh inconclusive (no result: GoLoco inh red, TR SRC2 fluor cs, TRb-SRC2 inh, RECQ1 inh-1)
Cc1ccc(N2C(=O)CS(=O)(=O)C23C(=O)N(Cc2cccc(F)c2)c2ccccc23)cc1Cl (stereo unspecified)	none (no result: GoLoco inh red, APE1 inh, RECQ1 inh-1)
C=C(C)C(=O)OCCCCCCCCCCCCCCCC	none (no result: GoLoco inh red, APE1 inh, BLM inh, RECQ1 inh-1)
Cc1ccc2sc(C)[n+](CCCS(=O)(=O)[O-])c2c1	TR SRC2 fluor cs inconclusive, RECQ1 inh-1 3.5µM | RECQ1 inh conf inactive | ADP FP counter inactive
Cc1cc(C)c2c(=O)n(CC(=O)N3CCC(Cc4ccccc4)CC3)sc2n1	none
COc1ccccc1Oc1nc2ccccn2c(=O)c1/C=C(\C#N)C(=O)Nc1c(C)n(C)n(-c2ccccc2)c1=O	none | RECQ1 inh conf inactive | ADP FP counter inactive
CC(CNC(=O)Cn1ccc2cc(S(=O)(=O)N3CCCCC3)ccc21)c1ccccc1 (stereo unspecified)	none (no result: GoLoco inh red, APE1 inh, RECQ1 inh-1)
CC1CC2(CCCCC2)Nc2ccc3ccccc3c21 (stereo unspecified)	none
Cc1cccc(Cn2cc(C(=O)Nc3ccc(F)c(C(F)(F)F)c3)ccc2=O)c1	none (no result: GoLoco inh red, APE1 inh, RECQ1 inh-1)
Cn1cnnc1SCC(=O)Nc1sc2c(c1C(N)=O)CCC2	APE1 inh inconclusive, BLM inh inconclusive, RECQ1 inh-1 32µM | RECQ1 inh-2 inconclusive
COc1cc(NS(=O)(=O)c2cccc([N+](=O)[O-])c2)c2ncccc2c1	none (no result: GoLoco inh red)
COc1cc(/C=C2\SC(N)=NC2=O)ccc1OCC(=O)Nc1ccc(C)cc1	RECQ1 inh-1 inconclusive | RECQ1 inh-2 inconclusive
C#CCN1C(=O)S/C(=C/C=C/c2ccc(N(C)C)cc2)C1=O	APE1 inh inconclusive, TR SRC2 fluor cs inconclusive, TRb-SRC2 inh inconclusive, BLM inh inconclusive, RECQ1 inh-1 25µM | RECQ1 inh-2 18µM
Cc1cc(N2CCN(c3nc(-c4ccccc4)cs3)CC2)c2ccccc2n1	RECQ1 inh-1 8.9µM | RECQ1 inh conf inactive | ADP FP counter inactive | RECQ1 inh-2 inactive
CCC(C)NC(=O)Cn1c(=O)n(-c2ccc(C)c(C)c2)c(=O)c2c(C)c(C(=O)N(CC)CC)sc21 (stereo unspecified)	none (no result: GoLoco inh red, APE1 inh, RECQ1 inh-1)
O=Cc1ccc(O)cc1O	none (no result: GoLoco inh red, TR SRC2 fluor cs, TRb-SRC2 inh, RECQ1 inh-1)
C=CCn1c(NC(=O)c2ccc(Br)o2)c(S(=O)(=O)c2ccccc2)c2nc3ccccc3nc21	APE1 inh inconclusive, BLM inh inconclusive, RECQ1 inh-1 inconclusive | RECQ1 inh-2 inactive
CCc1nnc(NS(=O)(=O)c2ccc(N/C=C\C(=O)c3cccc4ccccc34)cc2)s1	RECQ1 inh-1 inconclusive | RECQ1 inh-2 inconclusive
O=C(Cn1ncc(Cl)c(Cl)c1=O)N1CCOCC1	none
CCCn1c(CCCNC(=O)c2ccccc2OC)nc2ccccc21	none (no result: GoLoco inh red, APE1 inh, RECQ1 inh-1)
COc1ccc2nc(NC(=O)C3CCCN(S(=O)(=O)c4cccc5nsnc45)C3)sc2c1 (stereo unspecified)	none | RECQ1 inh conf inactive | ADP FP counter inactive
COc1cccc2c1C(=N)c1c(O)c3c(c(O)c1C2=O)C[C@](O)(C(C)=O)C[C@@H]3O[C@H]1C[C@H](N)[C@@H](O)[C@H](C)O1	none (no result: APE1 inh, TR SRC2 fluor cs, TRb-SRC2 inh, BLM inh, RECQ1 inh-1)
COc1ccc(-c2cc(C(=O)Nc3ccc(S(=O)(=O)Nc4onc(C)c4C)cc3)c3ccccc3n2)cc1OC	none
O=C(c1ccc(CS(=O)(=O)c2c(Cl)cccc2Cl)o1)N1CCCC1	none
Cc1ccc(N2C(=O)c3ccccc3C2C(=O)c2cc(C)ccc2O)cc1 (stereo unspecified)	none
